From PubChem BioAssay AID504334 (NMMLSC, 2011) come the findings set out here.

Several values for one entry are separate records, joined by “and”; a condition that tells them apart may be missing. Equal values may be shown once. A number with no mark means an inactive call.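 Rule for the calls: active = response relative to DMSO over 150%; inconclusive = yeast strain with under 70 recorded events; inactive = the rest.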

This assay is described as follows: yeast AGP1-GFP fluorescence change, single-dose confirmation – cell-based, flow cytometry, S. cerevisiae, cherry pick set 3 (AID 504334).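 Note: median GFP fluorescence per well by flow cytometry over the all cells gate; ratio of sample to mean DMSO control signal so DMSO = 100% not 0%.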 To be noted: S. cerevisiae AGP1-GFP strain, 3 h, at 10 µM, stronger effect = higher value. On the technique in general: A flow cytometer gives signals particle by particle.
On to `O=C(O)c1ccc2cccc(O)c2n1`, for which the percent response vs DMSO is 103%.
Turning to `Nc1[nH]c(=O)nc(Nc2ccccc2)c1N=O`, the percent response vs DMSO was 101%.
With `O=C(Nc1ccc(-c2nc3ccccc3o2)cc1)c1cccnc1` the figure was 100%; with `O=C(Nc1ccccc1)O/N=C1/CCCc2occc21`, 94.4%; with `CN1CCN(C(=O)c2cc(COc3ccc(F)cc3Cl)on2)CC1c1ccccc1` (centres undefined), 101%.
Under `O=C(/C=C/Nc1cccc(O)c1)c1ccccc1` stands 102%; under `Cc1cc(C)c2ccc(C(=O)O)nc2c1O`, 97.4%; under `CNc1nc(N)c([N+](=O)[O-])c(Nc2cccc(Cl)c2)n1`, 104%.
Under `O=C(O)CCS(=O)(=O)c1nc(-c2cccs2)cc(C(F)(F)F)n1` stands 111%; under `COc1ccc(Nc2nc(NN)nc(C)c2[N+](=O)[O-])cc1`, 94.1%.
For the molecule `COc1ccccc1Nc1nc(NCCC(C)C)nc(N)c1[N+](=O)[O-]`, the percent response vs DMSO was 104%.
In the case of `CCN(CC)C(=O)Oc1cc(=O)n(C)c2ccccc12`, the percent response vs DMSO was 100%.
With `C/C(=C\C(=O)c1ccccc1)Nc1ccc(O)cc1` the figure was 98.4%; with `COc1cccc2c(Cl)c(CCCl)c(C)nc12`, 99.8%; with `CC(C)Nc1ncnc2ccc(Br)cc12`, 99.4%.
For `C[n+]1cccc2c(Br)ccc([O-])c21`, the percent response vs DMSO was 100%.
With `Nc1cc(C(=O)O)c(N)c2c1C(=O)c1ccccc1C2=O` the figure was 102%.
With `Oc1c(Br)cc(Br)c2cccnc12` the figure was 109%; with `COCC(C)NC(=O)CCS(=O)(=O)c1nc(-c2ccc(OC)cc2)cc(C(F)(F)F)n1` (centres undefined), 98.4% and 101%; with `Cc1ccc(NN2C(=O)C=C(c3ccccc3)C2=O)cc1`, 92.8%.
Under `Cc1ccc(NC(=O)O/N=C2\CCCCC2c2ccc([N+](=O)[O-])cc2[N+](=O)[O-])cc1` (centres undefined) stands 100%.
As for `COc1ccc(N/C=C/C(=O)c2ccc(Cl)cc2)cc1`, the percent response vs DMSO is 98.1%.
For `COc1cccc2c(=O)c(C(=O)O)c[nH]c12`, the percent response vs DMSO was 94.1%.
For the molecule `Cc1nc(Nc2ccc(Br)cc2Br)c([N+](=O)[O-])c(=O)[nH]1`, the percent response vs DMSO is 95.4%.
Under `COc1cc(OC)cc(C(=O)Nc2ccc(-c3nc4ccccc4o3)cc2)c1` stands 99.1%; under `Cc1cc(C)c2ccc(N)nc2c1O`, 101%; under `Cc1ccc(C(=O)Nc2nc(-c3ccccn3)cs2)o1`, 102%.
`O=C(Nc1ccccc1)O/N=C1\CCCCC1c1ccc([N+](=O)[O-])cc1[N+](=O)[O-]` (centres undefined): the percent response vs DMSO was 102%.
With `Cn1c(NCCCO)nc2c(c1=O)C1(CCCCC1)Cc1ccccc1-2` the figure was 104%.
Take `CCCCC(=O)NCCc1cc2c(OC)ccc(OC)c2[nH]c1=O`: the percent response vs DMSO is 98.8%.
With `Nc1c(O)ccc2c1C(=O)c1ccccc1C2=O` the figure was 110%; with `Nc1ccc(O)c2c1C(=O)c1ccccc1C2=O`, 103%; with `Nn1cnc2c(c1=O)C1(CCCCC1)Cc1ccccc1-2`, 94.1%.
Under `Brc1ccc2ncnc(NCc3ccccc3)c2c1` stands 94.8%; under `OCc1ccc(O)c2ncccc12`, 98.8%; under `CC(=O)NCCOc1cccc2cccnc12`, 101%.
Consider `O=C(O)c1ccccc1-c1ccccc1C(=O)Nc1ccc(-c2nc3cc(Cl)ccc3o2)cc1`, for which the percent response vs DMSO was 103%.
With `OCCNc1ncnc2ccc(Br)cc12` the figure was 101%.
With `CC(=O)C(CC(=O)N1CCCC1)C(=O)Nc1ccc(Cl)cc1` (centres undefined), the percent response vs DMSO was 100%.
